# Results taken from PubChem BioAssay (NCI).
# About 83,000 compounds went through this panel and 20% of them were active in at least one assay; those are over-represented in the sample as a whole.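 The endpoint reported here, percent growth, reads 100 for growth as untreated, 0 for no net growth and -100 for all cells dead.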 Calls of active or inactive are those of the source.
# Test system: ACHN renal
# Assay: NCI-60 one-dose screen, 48 h (100 = growth as untreated, 0 = no growth, -100 = all killed)
# Details: 10 µM
# Method: Growth inhibition of the ACHN human tumor cell line is measured as a screen for anti-cancer activity. Cells are grown in 96 well plates and exposed to the test compound for 48 hours. Compounds are tested at a single concentration, which is 10^-5 M for most compounds. The reported endpoint is percent growth (GI% or GIPRCNT), where numbers from 0 - 100% represent growth inhibition, and numbers from -100% - 0 represent cell death. For example, a value of 40 represents 60% growth inhibition. A value of 0 means no net growth occurred over the course of the experiment. A value of -40 indicates 40% of cells at the beginning of the experiment died by the end of the experiment. A value of -100 means all cells are dead at the end of the experiment.
# NCI-60 Human Tumor Cell Lines Screen was performed using the standard one-dose NCI protocol, which is described in more detail at https://dtp.cancer.gov/discovery_development/nci-60/default.htm.
# Compounds with GIPRCNT values below 10 were considered active. Activity score was based on GIPRCNT using the following formula: […]
# Score is 0 for GIPRCNT values of 100 or above, 50 for GIPRCNT values of 0, and 100 for GIPRCNT values of -100.
row,SMILES,growth
1,Nc1cc2c(cc1Cl)-c1ccc(Cl)cc1C2=O,98.4% (inactive)
2,C[N+]1(CC2CO2)CCCCCC1 (stereo not given),101% (inactive)
3,COc1ccc(-c2nc(SCC(=O)c3ccc(Br)cc3)[nH]c(=O)c2C#N)cc1,122% (inactive)
4,CC(Oc1ccc(Cl)cc1)c1ccccc1 (stereo not given),125% (inactive)
5,C#CCNCCCN1C(=O)c2ccc3c4c(ccc(c24)C1=O)C(=O)N(CCCNCC#C)C3=O,-33.1% (active)
6,C[n+]1c(/C=C/c2c[nH]c3ccccc23)ccc2ccccc21,77.1% (inactive)
7,O=NN(CCCl)C(=O)Nc1ccc(NC(=O)N(CCCl)N=O)cc1,96.4% (inactive)
8,O=C(c1ccccc1)C(Nc1ccccc1)c1ccccc1 (stereo not given),89.2% (inactive)
9,O=C1/C(=C/c2ccc(O)cc2)CSc2ccc(Cl)cc21,88.9% (inactive)
10,O=[N+]([O-])c1ccc(-c2nc(Cl)c3c(n2)CCCC3)o1,97.4% (inactive)
11,COC(=O)c1c(C)nc(Nc2nc3ccccc3s2)nc1-c1ccc(Cl)cc1Cl,96.7% (inactive)
12,CCCCn1c(=O)[nH]c(N)c(C(c2ccc(Cl)cc2)c2c(N)[nH]c(=O)n(CCCC)c2=O)c1=O,67.2% (inactive)
13,C(=C\c1nc2ccccc2s1)/c1ccc(N2CCOCC2)s1,63.4% (inactive)
14,COc1ccc(C2=NNC(c3sc(Cl)nc3Cl)C2)cc1 (stereo not given),105% (inactive)
15,FC(F)(F)c1ccc(-c2ncc(-c3ccc(C(F)(F)F)cc3)c(NCc3cc(C(F)(F)F)cc(C(F)(F)F)c3)n2)cc1,27.4% (inactive)
16,Cc1cc(C)c(/C=C2\C(=O)Nc3ccc(NC(=O)CCCCCCC(=O)NO)cc32)[nH]1,58.5% (inactive)
17,Oc1ccc(/C=N\Nc2ccccn2)c(O)c1,7.03% (active)
18,N#CCC1CCCC1,98.1% (inactive)
19,N=C(N)c1ccc(-c2ccc(-c3ccccc3)s2)cc1F,-98.3% (active)
20,NC1CCC(Nc2nc(NCc3ccc(-c4ccco4)nc3)c3ncn(C4CCCC4)c3n2)CC1 (stereo not given),2.36% (active)

row,SMILES,growth
1,COc1ccc(C2C=C(c3ccc(Cl)c(Cl)c3)N=C3SC(C)=CN32)cc1 (stereo not given),103% (inactive)
2,O=C/C=C/c1ccc([N+](=O)[O-])cc1Cl,115% (inactive)
3,COc1cccc2c1C(=O)c1c(O)c3c(c(O)c1C2=O)C[C@@](O)(C(=O)COC(=O)c1ccccc1)C[C@@H]3OC1CC(N)C(O)C(C)O1 (stereo not given in full),-95.6% (active)
4,O=C(Nc1cccc([N+](=O)[O-])c1)NN1CCCCCC1,94.6% (inactive)
5,N#CN1CC[C@H](C(=O)Nc2ncc(-c3ccncc3)s2)C1,6.59% (active)
6,Cc1cccc2c1O/C(=C\c1ncc([N+](=O)[O-])n1C)C2=O,4.76% (active)
7,CN(C1c2ccccc2Oc2ccccc21)S(=O)(=O)c1cc(Cl)ccc1Cl,53.4% (inactive)
8,Cc1ccc([P+](Cc2ccc([N+](=O)[O-])cc2)(c2ccc(C)cc2)c2ccc(C)cc2)cc1,97.5% (inactive)
9,Cc1ccc2oc(=O)cc(/C(=C3/C=CC=N3)c3ccc[nH]3)c2c1,10% (inactive)
10,CCN(CC)CC(O)Cc1ccc(OC)cc1 (stereo not given),108% (inactive)
11,COc1ccc(C2C=C(c3ccc(OC)c(OC)c3)N=C3SC=CN32)c(Br)c1 (stereo not given),76.6% (inactive)
12,N#CC1C=Cc2c(ccc3ccccc23)N1C(=O)c1ccccc1 (stereo not given),42.7% (inactive)
13,O=C1/C(=C/c2cccs2)CCC/C1=C\c1cccs1,101% (inactive)
14,Cc1cc(C)c(C(=O)OC(C)CNC2CCCCC2)c(C)c1 (stereo not given),97.8% (inactive)
15,Cc1ccc2nc(-c3ccc(OCC(=O)N=Nc4c(O)[nH]c5ccccc45)cc3)[nH]c2c1,95.6% (inactive)
16,O=C1/C(=C/c2ccc([N+](=O)[O-])s2)Oc2ccc(Cl)cc21,-71.1% (active)
17,COc1cc([C@@H]2c3cc4c(cc3[C@H](SC(=N)N)[C@H]3COC(=O)[C@H]23)OCO4)cc(OC)c1OC,26.3% (inactive)
18,Nc1ccc(C2=CC(c3ccc(Cl)cc3)N3C=CSC3=N2)cc1 (stereo not given),-100% (active)
19,Cc1ccc(C2C=C(c3ccc(Cl)cc3)N=C3SC=CN32)c(Br)c1 (stereo not given),91.8% (inactive)
20,Cc1c(C(=O)N[C@H](CO)Cc2ccccc2)[nH]c2ccc(Cl)cc2c1=O,101% (inactive)
